# Screening results deposited in PubChem BioAssay by several laboratories.
# Shown are actives, neighbours in structure and some others; about 2.5% of the full set was active somewhere.
# NPR2 activator – human GC-B receptor activators, primary screen, HEK293 GC-B cells, cGMP TR-FRET, EC30 CNP | 0% at EC30 CNP, 100% saturating CNP | 370,000 compounds, 0.11% hits | activation, % at 10 µM | AID 1920062, 2024;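 active = activation at 10 µM reaching about 35% in either raw or pattern-adjusted values, limit read from the data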
# HSF1 inh – HSF1 inhibitors in luciferase reporter cells, primary screen, cell-based, NIH3T3, luminescence | NIH3T3-HGL HSE-luciferase, MG132-induced, luminescence 8 h; active compounds read low | activity change, negative = inhibition, % at 7.5 µM (by protocol) | 300,000 compounds, 0.77% hits;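 active = more than half of replicate wells show activity change below -50%, luminescence cut by over half; inconclusive = some wells, but at most half, below -50%; inactive = no replicate well below -50%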;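 also: luciferase reports HSF-1 transcriptional activity via heat shock element; 0% = median of DMSO wells and -100% = zero luminescence signal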
# aDG glyco act – activators of alpha-DG glycosylation, primary screen, uHTS, Pro5-aDG cells, AlphaScreen; alpha-DG glycosylation AlphaScreen (IIH6); 0% Pro5, 100% B10-LARGE cell signal; activation, % at 10 µM; 360,000 compounds, 0.22% hits;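 active = activation of at least 8% versus controls, or a plate z-score of at least 8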;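 also: Pro5 are CHO cells carrying HIG-tagged alpha-DG that lacks glycosylation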
# HSF1 activator – HSF-1 activators, primary screen, NIH3T3-HGL cells, MG132 stress, luminescence, single point; NIH3T3-HGL HSF-1 luciferase reporter, 8 h; 100% = twice DMSO control signal; activation, % at 9 µM; 300,000 compounds, 1.7% hits; AID 504408, 2011;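 active = mean replicate activation of at least 50% with a set share of replicates each reaching 50%; inconclusive = only one of those two conditions met; inactive = mean below 50% and too few replicates reaching it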;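 also: 0% = median of the neutral control wells and 100% = twice that signal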
# GC-A act – GC-A stimulated cGMP production enhancers – HEK293 GC-A cells, cGMP TR-FRET, EC30 ANP, primary screen. Atrial natriuretic peptide receptor 1 (Homo sapiens), P16066. 0% at EC30 ANP, 100% saturating ANP. 370,000 compounds, 0.14% hits. activation, % at 10 µM; in the data active = activation above about 40%
# Dyrk1A ADPGlo – rat Dyrk1A kinase inhibitors, primary screen, biochemical, single point, plate reader; inhibition, % at 12.5 µM; Dual specificity tyrosine-phosphorylation-regulated kinase 1A (Rattus norvegicus), Q63470; ADP-Glo luminescence, NFATc1 peptide; 310,000 compounds, 0.43% hits; in the data active = inhibition above about 50%;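 also: plate controls were vehicle with enzyme for no effect and no enzyme for full effect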
# Starred values were filed as active, the others as inactive; u = inconclusive; x = no result shown.
SMILES,NPR2 activator,HSF1 inh,aDG glyco act,HSF1 activator,GC-A act,Dyrk1A ADPGlo
COC(=O)/C(=C1/Oc2cc(C)oc(=O)c2S1)C(F)(F)F,-6,-79*,0,-79,-1,12
O=S(=O)(c1cccs1)N1CCN(CC(O)COc2cc(Cl)ccc2Cl)CC1 (stereo unspecified),4,x,2,x,-3,-1
Cc1cc(NC(=O)COC(=O)COc2ccc(C(=O)c3ccccc3)cc2)no1,-1,5,0,44,64*,-4
COc1cccc(C(=O)Nc2cc3c(cc2Cl)OCCCO3)c1,0,18,0,54*,6,13
CCOc1ccc(NC(=O)CC(Cc2cc(C)cc(C)c2)C(=O)O)cc1 (stereo unspecified),-3,-2,0,-8,3,-1
COc1ccc(-c2ccc(C(=S)N3CCN(C(C)=O)CC3)o2)cc1,2,x,0,x,10,14
CC(C)(C)c1cc[n+](C2=C([O-])c3ccccc3C(=O)/C2=N\S(=O)(=O)c2cccs2)cc1,-3,-15,3.9*,-17,3,x
CC(=O)N(C)C1=C(O)c2ccccc2C(=O)C1=O,2,-90*,0,-92,-1,5
O=C1CNC(=S)N1c1nc(-c2ccccc2)cs1,-7,26,0,52*,-4,3
Cc1ccc(/C=N\NC(=O)Cc2noc3ccccc23)cc1,-2,-87*,0,-89,5,-4
CC(=O)Nc1ccc(C2=NN(Cc3nnc(-c4ccccc4)o3)C(=O)SC2)cc1,-4,41,0,88*,-1,-5
O=C(Nc1ccc(-c2nc3ncccc3o2)cc1)c1ccc([N+](=O)[O-])o1,-1,104,0,151*,1,-5
COc1ccc(N(CC(=O)Nc2cccc(C(=O)O)c2)S(=O)(=O)c2c(C)noc2C)cc1,-2,x,1,x,-1,-1
Cc1ccc(-n2cc(C(=O)c3ccccc3O)cn2)cc1,4,-77*,0,-79,15,-58
N#CCC(=O)Nc1ccc(C(=O)OCC(=O)Nc2ccccc2Sc2ccccc2)cc1,1,21,0,63*,-3,-6
CC(C)c1ccccc1N=C1SCCCN1C(=O)c1cccc(N2C(=O)CCC2=O)c1,1,-2,0,-6,1,9
CC(C)[C@H](NC(=O)OC(C)(C)C)c1nnc(S(=O)(=O)Cc2c(F)cccc2Cl)o1,6,37,0,46,8,-1
CCOc1ccccc1NC(=O)CSc1nnc(-c2ccncc2)o1,-9,3,0,-2,-7,4
O=C(Nc1ccc(Cl)cn1)c1ccc([N+](=O)[O-])o1,-6,96,5,140*,3,3
Cc1ccccc1CSc1nnc(-c2cccs2)n1Cc1ccco1,-13,4,0,11,-17,3
CC(C)(C)Cc1nnc(NC(=O)c2ccc3c(c2)OCO3)s1,-1,26,0,58*,3,8
CC(C)(C)NC(=O)NC(=O)COc1ccc(Br)cc1Br,-1,46,1,74*,0,3
O=C(Nc1ccc(NC(=O)C2CC2)nc1)c1cccnc1,-3,-2,0,-3,0,8
O=C1C=C(O)c2cccc(O)c2C1=O,-7,x,0,x,2,13
CC(C)(C)c1ccc(-c2n[nH]c(=S)n2CCCN2CCOCC2)cc1,-8,-1,0,-2,-4,5
SMILES,NPR2 activator,HSF1 inh,aDG glyco act,HSF1 activator,GC-A act,Dyrk1A ADPGlo
O=C(/C=C\c1ccco1)Nc1ccc(N2CCN(C(=O)c3ccccc3)CC2)cc1,3,38,2,66*,-2,1
Cc1cc(N=Nc2ccc(Cl)cc2)cc(CN2CCCC2)c1O,-5,-60*,0,-69,15,x
Cc1ccc2[nH]c(C(=O)N3CCCC(Nc4ccc(F)cc4)C3)cc2c1 (stereo unspecified),-7,-1,0,1,-2,-5
Cc1ccc(C(=O)COC(=O)COc2ccccc2[N+](=O)[O-])s1,0,x,0,x,-2,-1
N/C(=N\OC(=O)c1ccc(Cl)c([N+](=O)[O-])c1)c1ccccn1,-4,10,0,35,2,8
CCN(CC)S(=O)(=O)c1ccc(/C=C/C(=O)OCC(=O)Nc2cccnc2Cl)cc1,2,x,0,x,-3,x
CC(=O)c1cn(CC(=O)Nc2c(C)cccc2C)c2ccccc12,5,-4,0,2,-2,-4
Nc1cc(OC(=O)c2ccc(F)cc2)nn1S(=O)(=O)c1ccc(F)cc1,1,38,0,76*,27,-6
Cc1cc(C)nc(/N=C(\N)Nc2ccc3c(c2)OCCO3)n1,-2,-54*,2,-60,-1,3
CC(=O)Oc1c(Cl)cc(Cl)cc1/C=C/c1ccc2ccccc2n1,-9,119,0,161*,3,3
CCOC(=O)CC(=O)CSc1nc2c(sc(=S)n2-c2ccc(OCC)cc2)c(=O)[nH]1,0,-9,0,0,-5,-70
CC1CCN(CC(=O)Nc2ccc(S(=O)(=O)NC3CC3)cc2)CC1,-1,-65*,0,-72,3,-6
COCCn1c(SCC(=O)Nc2sc(C)c(C)c2C#N)nnc1-c1ccc(OC)cc1,-3,-8,0,6,-2,11
Cc1c(NC(=O)Nc2ccc3c(c2)OCO3)c(=O)n(-c2ccccc2)n1C,3,-10,0,-9,6,-7
CC(=O)Nc1ccc(NC(=O)C2CCCCC2C(=O)O)cc1 (stereo unspecified),3,-5,0,-1,-3,1
Cc1ccc(CN=Cc2[nH]c3ccc(Br)c(Cl)c3c2O)cc1,-3,-3,3.9*,-2,-3,5
O=C(Nc1ccc(C(=O)O)cc1)Nc1ccc([N+](=O)[O-])cc1,4,-3,0,-13,2,32
CC1(C)Cc2c(C#N)c(NCCO)nc(-c3ccco3)c2CO1,6,-52*,0,-58,-2,15
OC(Cc1nc2ccccc2[nH]1)c1ccccc1Cl (stereo unspecified),1,35,0,u,-4,-2
CCOC(=O)N1CCN(CC(O)c2ccccc2)CC1 (stereo unspecified),5,-8,0,-11,2,0
CCN(c1ccccc1)S(=O)(=O)c1ccc(Cl)c(NC(=O)CSc2nncs2)c1,6,-3,0,-1,5,3
C/C(CC(=O)Nc1ccc(N(C)C)cc1)=N\NC(=O)c1ccc(Cl)cc1,2,33,0,83*,-8,3
